In ChEMBL document CHEMBL1961873, “Compounds: GSK PKIS; Assays: Nanosyn kinase panel” (2012):

Tests used:
[1] = target: T1, Inhibitor of nuclear factor kappa-B kinase subunit epsilon (Homo sapiens) (UniProt Q14164); conditions: at 1 µM;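 further: reported values are averaged percent inhibition figures against human IKKε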
T1 sequence (whole entry): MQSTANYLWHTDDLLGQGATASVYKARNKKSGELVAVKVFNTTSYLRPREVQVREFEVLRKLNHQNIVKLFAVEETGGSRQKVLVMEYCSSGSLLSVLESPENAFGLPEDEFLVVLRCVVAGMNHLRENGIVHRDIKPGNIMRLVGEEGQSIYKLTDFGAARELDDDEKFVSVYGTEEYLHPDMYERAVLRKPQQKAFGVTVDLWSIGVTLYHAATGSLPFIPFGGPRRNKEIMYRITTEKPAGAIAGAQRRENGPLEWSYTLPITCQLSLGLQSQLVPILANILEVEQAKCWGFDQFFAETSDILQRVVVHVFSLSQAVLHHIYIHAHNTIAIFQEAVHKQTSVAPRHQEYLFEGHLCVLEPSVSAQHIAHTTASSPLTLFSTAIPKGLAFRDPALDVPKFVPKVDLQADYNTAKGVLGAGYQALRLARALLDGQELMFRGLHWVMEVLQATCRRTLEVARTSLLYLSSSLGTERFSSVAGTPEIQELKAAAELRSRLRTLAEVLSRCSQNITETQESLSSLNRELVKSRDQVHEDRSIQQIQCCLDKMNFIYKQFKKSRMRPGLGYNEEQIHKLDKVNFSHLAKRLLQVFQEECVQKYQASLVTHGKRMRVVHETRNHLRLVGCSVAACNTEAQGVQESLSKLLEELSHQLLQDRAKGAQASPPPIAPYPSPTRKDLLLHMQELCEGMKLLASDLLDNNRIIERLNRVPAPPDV

[2] = target: T2, Serine/threonine-protein kinase Nek1 (Homo sapiens) (UniProt Q96PY6); conditions: at 0.1 µM
T2 sequence (whole entry): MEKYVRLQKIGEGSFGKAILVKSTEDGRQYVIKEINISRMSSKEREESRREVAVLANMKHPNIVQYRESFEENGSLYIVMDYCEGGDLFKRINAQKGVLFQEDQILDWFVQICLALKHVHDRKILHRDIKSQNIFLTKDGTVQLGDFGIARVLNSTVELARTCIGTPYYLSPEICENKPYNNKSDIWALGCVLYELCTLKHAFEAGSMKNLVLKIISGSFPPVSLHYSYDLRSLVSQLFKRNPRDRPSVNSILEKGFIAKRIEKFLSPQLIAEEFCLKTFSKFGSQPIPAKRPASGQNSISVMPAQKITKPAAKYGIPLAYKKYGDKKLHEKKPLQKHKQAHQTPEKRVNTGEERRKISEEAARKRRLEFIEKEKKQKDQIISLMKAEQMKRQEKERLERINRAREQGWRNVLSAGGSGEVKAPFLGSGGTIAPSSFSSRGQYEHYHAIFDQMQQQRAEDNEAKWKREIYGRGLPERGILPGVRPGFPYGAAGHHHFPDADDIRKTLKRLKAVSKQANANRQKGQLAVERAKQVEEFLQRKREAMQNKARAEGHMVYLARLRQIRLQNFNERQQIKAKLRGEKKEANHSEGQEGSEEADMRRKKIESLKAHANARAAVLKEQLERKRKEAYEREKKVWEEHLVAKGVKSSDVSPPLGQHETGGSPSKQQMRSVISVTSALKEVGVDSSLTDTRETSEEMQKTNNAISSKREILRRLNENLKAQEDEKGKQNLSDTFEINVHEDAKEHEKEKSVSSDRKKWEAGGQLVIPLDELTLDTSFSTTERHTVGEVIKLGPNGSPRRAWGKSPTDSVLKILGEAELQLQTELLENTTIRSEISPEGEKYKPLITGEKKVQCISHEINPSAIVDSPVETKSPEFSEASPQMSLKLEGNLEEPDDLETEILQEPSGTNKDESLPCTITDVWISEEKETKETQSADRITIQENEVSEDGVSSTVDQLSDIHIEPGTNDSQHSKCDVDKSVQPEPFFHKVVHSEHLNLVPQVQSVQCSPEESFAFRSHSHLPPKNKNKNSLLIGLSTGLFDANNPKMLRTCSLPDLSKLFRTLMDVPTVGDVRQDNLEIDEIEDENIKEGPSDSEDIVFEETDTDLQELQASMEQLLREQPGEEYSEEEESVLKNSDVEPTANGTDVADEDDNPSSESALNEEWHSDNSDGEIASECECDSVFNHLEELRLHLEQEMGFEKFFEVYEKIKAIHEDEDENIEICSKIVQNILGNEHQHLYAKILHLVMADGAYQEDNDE

[3] = target: T2, Serine/threonine-protein kinase Nek1 (Homo sapiens); conditions: at 1 µM
[4] = target: T3, Serine/threonine-protein kinase Nek2 (Homo sapiens) (UniProt P51955); conditions: at 0.1 µM
T3 sequence (whole entry): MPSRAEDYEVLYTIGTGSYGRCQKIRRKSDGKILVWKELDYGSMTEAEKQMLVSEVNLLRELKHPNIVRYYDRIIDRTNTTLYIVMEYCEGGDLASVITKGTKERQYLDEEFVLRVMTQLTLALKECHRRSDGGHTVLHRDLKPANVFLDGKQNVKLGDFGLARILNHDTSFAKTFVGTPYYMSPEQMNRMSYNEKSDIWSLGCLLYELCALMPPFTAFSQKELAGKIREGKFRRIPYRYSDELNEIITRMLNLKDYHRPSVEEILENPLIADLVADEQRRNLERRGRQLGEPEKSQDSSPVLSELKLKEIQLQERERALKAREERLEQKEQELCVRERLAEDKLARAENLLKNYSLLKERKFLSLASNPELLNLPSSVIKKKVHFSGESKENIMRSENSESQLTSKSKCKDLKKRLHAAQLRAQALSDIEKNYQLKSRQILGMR

[5] = target: T3, Serine/threonine-protein kinase Nek2 (Homo sapiens); conditions: at 1 µM
[6] = target: Serine/threonine-protein kinase Nek6 (Homo sapiens) (UniProt Q9HC98); conditions: at 0.1 µM
Serine/threonine-protein kinase Nek6 (Homo sapiens), sequence (Q9HC98 whole entry): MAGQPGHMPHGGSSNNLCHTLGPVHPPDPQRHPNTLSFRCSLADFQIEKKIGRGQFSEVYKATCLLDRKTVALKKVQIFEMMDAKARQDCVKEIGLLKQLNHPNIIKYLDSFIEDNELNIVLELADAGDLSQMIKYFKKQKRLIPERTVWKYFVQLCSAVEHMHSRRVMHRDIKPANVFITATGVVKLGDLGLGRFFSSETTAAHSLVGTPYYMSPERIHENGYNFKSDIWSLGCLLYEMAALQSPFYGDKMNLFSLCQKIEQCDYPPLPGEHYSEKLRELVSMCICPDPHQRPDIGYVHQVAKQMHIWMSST

[7] = target: Serine/threonine-protein kinase Nek6 (Homo sapiens) (UniProt Q9HC98); conditions: at 1 µM
[8] = target: Serine/threonine-protein kinase Nek7 (Homo sapiens) (UniProt Q8TDX7); conditions: at 0.1 µM
Serine/threonine-protein kinase Nek7 (Homo sapiens), sequence (Q8TDX7 whole entry, looked up): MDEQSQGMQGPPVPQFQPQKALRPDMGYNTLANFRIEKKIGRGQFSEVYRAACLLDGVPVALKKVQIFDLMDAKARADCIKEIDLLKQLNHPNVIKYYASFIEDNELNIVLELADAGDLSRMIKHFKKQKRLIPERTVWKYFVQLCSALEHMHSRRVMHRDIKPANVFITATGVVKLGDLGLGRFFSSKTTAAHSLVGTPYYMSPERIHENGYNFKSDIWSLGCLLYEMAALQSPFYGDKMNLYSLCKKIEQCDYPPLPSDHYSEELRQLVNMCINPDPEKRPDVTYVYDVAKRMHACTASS

[9] = target: Serine/threonine-protein kinase Nek7 (Homo sapiens) (UniProt Q8TDX7); conditions: at 1 µM
[10] = target: T4, Serine/threonine-protein kinase Nek9 (Homo sapiens) (UniProt Q8TD19); conditions: at 0.1 µM
T4 sequence (whole entry): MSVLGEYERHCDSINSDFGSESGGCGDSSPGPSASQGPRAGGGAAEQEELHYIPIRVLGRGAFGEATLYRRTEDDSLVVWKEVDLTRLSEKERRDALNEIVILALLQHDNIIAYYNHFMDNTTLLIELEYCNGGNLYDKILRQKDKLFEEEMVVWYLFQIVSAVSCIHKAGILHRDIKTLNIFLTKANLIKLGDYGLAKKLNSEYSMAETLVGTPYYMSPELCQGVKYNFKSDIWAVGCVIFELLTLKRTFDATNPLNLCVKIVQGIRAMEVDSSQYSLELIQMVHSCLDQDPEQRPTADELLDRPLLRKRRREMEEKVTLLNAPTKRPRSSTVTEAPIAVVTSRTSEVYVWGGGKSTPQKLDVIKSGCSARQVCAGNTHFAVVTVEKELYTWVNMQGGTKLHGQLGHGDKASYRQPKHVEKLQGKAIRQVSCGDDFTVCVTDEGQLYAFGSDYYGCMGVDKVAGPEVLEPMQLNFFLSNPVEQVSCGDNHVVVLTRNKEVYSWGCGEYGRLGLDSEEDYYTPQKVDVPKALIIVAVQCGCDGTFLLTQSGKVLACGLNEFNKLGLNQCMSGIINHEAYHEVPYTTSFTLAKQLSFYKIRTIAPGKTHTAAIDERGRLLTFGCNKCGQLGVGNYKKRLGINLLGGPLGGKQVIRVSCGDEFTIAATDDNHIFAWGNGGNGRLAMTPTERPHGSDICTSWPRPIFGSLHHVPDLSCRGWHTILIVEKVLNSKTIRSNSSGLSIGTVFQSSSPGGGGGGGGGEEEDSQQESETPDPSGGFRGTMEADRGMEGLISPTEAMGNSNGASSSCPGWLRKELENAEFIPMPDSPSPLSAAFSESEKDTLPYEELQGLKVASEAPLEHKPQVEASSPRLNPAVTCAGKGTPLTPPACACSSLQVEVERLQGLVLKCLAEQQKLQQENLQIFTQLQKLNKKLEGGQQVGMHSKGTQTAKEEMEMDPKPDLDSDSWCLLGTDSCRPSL

[11] = target: T4, Serine/threonine-protein kinase Nek9 (Homo sapiens); conditions: at 1 µM
[12] = target: Serine/threonine-protein kinase PLK1 (Homo sapiens) (UniProt P53350); conditions: at 0.1 µM
Serine/threonine-protein kinase PLK1 (Homo sapiens), sequence (P53350 whole entry): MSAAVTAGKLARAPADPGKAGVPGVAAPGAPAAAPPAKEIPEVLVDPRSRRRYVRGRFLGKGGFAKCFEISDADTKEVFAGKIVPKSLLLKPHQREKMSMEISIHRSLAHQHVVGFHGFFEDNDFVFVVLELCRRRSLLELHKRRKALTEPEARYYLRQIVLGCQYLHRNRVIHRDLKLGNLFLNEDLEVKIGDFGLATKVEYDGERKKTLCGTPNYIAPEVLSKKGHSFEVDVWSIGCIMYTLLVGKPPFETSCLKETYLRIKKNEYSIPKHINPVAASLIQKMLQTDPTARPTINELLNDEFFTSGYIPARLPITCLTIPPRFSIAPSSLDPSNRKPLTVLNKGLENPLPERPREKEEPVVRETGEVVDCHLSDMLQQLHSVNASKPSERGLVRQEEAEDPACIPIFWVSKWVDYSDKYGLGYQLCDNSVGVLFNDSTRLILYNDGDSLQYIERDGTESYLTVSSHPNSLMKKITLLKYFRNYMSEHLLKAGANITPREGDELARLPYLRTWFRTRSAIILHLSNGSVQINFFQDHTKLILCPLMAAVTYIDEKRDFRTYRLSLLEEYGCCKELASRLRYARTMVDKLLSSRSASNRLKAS

[13] = target: Serine/threonine-protein kinase PLK1 (Homo sapiens) (UniProt P53350); conditions: at 1 µM
[14] = target: T5, Dual specificity protein kinase TTK (Homo sapiens) (UniProt P33981); conditions: at 0.1 µM
T5 sequence (whole entry): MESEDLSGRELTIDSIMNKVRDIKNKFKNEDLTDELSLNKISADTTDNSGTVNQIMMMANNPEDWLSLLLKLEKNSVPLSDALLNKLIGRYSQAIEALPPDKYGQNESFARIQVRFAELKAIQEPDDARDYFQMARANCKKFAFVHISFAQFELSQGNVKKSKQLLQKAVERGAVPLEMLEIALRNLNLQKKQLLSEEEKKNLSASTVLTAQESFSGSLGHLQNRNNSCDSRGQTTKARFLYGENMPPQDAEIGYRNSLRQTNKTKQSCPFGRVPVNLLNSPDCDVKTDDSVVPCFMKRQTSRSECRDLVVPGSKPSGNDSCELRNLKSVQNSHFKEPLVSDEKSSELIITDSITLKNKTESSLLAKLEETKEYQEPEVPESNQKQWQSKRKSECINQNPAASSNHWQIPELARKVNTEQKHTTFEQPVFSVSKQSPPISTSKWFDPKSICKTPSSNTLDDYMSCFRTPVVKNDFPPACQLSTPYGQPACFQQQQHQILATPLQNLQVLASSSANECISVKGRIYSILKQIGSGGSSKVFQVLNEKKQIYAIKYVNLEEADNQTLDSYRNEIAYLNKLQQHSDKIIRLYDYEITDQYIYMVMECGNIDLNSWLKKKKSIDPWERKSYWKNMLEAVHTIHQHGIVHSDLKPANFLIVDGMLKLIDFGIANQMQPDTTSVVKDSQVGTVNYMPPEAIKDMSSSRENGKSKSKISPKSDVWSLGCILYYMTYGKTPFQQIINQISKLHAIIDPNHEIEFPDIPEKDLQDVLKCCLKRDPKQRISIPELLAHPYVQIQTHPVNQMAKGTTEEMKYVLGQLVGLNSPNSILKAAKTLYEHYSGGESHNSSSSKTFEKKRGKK

[15] = tested on: T6, Receptor-type tyrosine-protein kinase FLT3 (Homo sapiens), P36888 [D835Y]; conditions: at 1 µM
T6 sequence (whole entry): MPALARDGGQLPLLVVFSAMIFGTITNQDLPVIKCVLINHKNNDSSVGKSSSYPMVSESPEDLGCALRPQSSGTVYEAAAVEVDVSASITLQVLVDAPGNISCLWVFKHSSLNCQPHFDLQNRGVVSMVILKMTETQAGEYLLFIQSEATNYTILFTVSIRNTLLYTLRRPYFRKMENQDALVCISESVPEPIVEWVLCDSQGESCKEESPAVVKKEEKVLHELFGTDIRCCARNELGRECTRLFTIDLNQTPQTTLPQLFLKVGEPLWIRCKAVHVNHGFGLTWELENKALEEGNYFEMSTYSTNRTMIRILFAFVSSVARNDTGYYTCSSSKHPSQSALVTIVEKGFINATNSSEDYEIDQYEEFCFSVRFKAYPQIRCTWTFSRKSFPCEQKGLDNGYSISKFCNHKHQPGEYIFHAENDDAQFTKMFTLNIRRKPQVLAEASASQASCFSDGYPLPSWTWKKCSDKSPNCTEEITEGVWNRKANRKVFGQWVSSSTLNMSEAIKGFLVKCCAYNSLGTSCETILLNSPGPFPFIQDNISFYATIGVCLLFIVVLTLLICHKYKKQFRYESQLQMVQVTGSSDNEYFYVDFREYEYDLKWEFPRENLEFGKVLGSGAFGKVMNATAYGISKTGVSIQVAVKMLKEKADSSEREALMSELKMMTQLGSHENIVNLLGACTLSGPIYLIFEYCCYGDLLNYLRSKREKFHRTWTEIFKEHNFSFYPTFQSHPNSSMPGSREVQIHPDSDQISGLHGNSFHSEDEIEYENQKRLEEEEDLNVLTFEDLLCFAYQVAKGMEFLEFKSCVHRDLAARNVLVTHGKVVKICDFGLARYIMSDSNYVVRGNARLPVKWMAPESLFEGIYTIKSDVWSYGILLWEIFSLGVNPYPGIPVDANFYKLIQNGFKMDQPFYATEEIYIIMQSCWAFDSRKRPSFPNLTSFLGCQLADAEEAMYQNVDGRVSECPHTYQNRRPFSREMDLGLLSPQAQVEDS

[16] = target: Vascular endothelial growth factor receptor 3 (Homo sapiens) (UniProt P35916); conditions: at 0.1 µM
Vascular endothelial growth factor receptor 3 (Homo sapiens), sequence (P35916 whole entry): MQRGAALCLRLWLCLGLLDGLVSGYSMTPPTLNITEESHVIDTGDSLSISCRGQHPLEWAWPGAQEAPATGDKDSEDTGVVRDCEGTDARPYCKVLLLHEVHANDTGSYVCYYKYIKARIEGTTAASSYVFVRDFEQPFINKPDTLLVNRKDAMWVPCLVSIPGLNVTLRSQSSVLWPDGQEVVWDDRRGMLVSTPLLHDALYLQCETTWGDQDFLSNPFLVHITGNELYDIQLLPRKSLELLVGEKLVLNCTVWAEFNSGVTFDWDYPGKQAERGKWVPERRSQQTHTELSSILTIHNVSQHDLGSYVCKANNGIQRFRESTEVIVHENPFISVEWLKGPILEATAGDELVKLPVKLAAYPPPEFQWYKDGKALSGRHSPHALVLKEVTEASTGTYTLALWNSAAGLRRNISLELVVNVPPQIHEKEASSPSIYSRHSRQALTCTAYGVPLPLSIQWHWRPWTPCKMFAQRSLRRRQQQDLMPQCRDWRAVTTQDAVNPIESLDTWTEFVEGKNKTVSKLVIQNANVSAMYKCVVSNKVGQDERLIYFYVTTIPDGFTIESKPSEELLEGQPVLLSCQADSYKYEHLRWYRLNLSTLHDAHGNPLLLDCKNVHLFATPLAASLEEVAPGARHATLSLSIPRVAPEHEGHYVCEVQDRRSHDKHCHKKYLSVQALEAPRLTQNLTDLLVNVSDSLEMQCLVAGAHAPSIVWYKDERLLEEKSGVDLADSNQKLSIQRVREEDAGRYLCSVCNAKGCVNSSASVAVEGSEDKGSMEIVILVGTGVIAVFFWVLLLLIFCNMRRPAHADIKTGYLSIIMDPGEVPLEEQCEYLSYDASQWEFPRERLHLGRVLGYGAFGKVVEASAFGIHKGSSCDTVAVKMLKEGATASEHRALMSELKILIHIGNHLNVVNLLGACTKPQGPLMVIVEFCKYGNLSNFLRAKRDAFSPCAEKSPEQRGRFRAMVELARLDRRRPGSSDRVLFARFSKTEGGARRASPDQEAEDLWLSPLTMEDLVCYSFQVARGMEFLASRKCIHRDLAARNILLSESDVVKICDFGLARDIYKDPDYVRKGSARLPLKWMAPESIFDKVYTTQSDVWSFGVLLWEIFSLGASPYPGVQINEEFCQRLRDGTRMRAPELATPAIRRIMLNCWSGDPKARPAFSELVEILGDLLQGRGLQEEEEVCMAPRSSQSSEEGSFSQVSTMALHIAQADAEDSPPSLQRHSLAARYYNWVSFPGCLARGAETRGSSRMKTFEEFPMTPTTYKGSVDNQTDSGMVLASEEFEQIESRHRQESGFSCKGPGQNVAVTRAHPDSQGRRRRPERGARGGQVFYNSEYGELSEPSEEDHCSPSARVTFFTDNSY

[17] = target: Vascular endothelial growth factor receptor 3 (Homo sapiens) (UniProt P35916); conditions: at 1 µM
[18] = target: Macrophage colony-stimulating factor 1 receptor (Homo sapiens) (UniProt P07333); conditions: at 0.1 µM
Macrophage colony-stimulating factor 1 receptor (Homo sapiens), sequence (P07333 whole entry): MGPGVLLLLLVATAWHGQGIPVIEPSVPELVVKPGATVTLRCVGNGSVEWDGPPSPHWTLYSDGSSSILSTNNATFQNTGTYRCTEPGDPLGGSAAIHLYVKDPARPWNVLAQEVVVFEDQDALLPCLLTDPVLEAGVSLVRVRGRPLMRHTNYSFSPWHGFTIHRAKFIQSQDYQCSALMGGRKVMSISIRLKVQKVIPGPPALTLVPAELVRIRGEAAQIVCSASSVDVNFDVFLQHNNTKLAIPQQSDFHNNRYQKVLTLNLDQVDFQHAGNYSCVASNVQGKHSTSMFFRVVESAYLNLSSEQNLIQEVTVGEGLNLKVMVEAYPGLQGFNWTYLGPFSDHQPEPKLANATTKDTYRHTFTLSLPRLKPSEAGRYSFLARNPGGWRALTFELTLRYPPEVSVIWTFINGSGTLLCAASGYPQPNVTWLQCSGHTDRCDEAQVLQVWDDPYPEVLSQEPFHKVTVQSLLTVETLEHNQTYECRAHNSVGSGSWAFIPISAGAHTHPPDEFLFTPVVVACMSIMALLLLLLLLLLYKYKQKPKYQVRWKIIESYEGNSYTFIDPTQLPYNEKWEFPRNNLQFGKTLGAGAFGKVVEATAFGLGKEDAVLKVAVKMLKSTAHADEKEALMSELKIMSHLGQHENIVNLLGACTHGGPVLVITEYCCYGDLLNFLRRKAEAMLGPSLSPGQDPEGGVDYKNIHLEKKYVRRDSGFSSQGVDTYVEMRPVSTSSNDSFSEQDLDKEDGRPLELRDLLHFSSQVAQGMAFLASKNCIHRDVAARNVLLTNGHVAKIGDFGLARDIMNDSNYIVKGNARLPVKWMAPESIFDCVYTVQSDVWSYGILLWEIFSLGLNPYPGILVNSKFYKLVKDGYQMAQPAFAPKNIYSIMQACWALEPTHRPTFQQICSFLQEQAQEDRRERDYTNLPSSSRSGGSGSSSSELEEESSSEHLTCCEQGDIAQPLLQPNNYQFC

[19] = target: Macrophage colony-stimulating factor 1 receptor (Homo sapiens) (UniProt P07333); conditions: at 1 µM
[20] = target: Tyrosine-protein kinase Fyn (Homo sapiens) (UniProt P06241); conditions: at 0.1 µM
Tyrosine-protein kinase Fyn (Homo sapiens), sequence (P06241 2-537 limits assumed): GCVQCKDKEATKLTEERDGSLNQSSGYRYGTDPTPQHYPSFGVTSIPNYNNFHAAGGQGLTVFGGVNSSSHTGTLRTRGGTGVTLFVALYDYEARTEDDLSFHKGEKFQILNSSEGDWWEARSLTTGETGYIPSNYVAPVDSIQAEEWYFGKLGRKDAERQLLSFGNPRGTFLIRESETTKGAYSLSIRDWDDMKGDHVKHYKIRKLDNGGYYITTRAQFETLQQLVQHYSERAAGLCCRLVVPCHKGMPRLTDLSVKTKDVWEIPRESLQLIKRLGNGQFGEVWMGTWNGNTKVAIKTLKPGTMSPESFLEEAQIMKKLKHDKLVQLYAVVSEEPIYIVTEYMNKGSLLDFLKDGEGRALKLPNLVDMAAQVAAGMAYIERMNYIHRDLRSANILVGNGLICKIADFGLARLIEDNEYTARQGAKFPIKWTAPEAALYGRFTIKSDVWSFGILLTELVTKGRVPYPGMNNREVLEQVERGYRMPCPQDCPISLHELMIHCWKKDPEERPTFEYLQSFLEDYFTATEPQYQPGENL

Question: With `CC(C)(CO)CNC(=O)c1ccc2c(c1)/C(=N/Nc1ccc(S(N)(=O)=O)cc1)C(=O)N2` as the compound, how does the inhibition [1] read?
Answer: 59.7%

Question: What about the inhibition [2] of the same compound?
Answer: 0.37%

Question: What about the inhibition [3] of the same compound?
Answer: 1.29%

Question: And the inhibition [4]?
Answer: 0.26%

Question: What about the inhibition [5] of the same compound?
Answer: 0.85%

Question: And the inhibition [6]?
Answer: 1.63%

Question: What about the inhibition [7] of the same compound?
Answer: 0.2%

Question: What about the inhibition [8] of the same compound?
Answer: -1.3%

Question: What about the inhibition [9] of the same compound?
Answer: 2.36%

Question: What about the inhibition [10] of the same compound?
Answer: 2.95%

Question: And the inhibition [11]?
Answer: 8.02%

Question: What about the inhibition [12] of the same compound?
Answer: 1.21%

Question: And the inhibition [13]?
Answer: 0.88%

Question: What about the inhibition [14] of the same compound?
Answer: 61.5%

Question: And the inhibition [15]?
Answer: 45.6%

Question: What about the inhibition [16] of the same compound?
Answer: 4.05%

Question: And the inhibition [17]?
Answer: 44.3%

Question: What about the inhibition [18] of the same compound?
Answer: -6.57%

Question: What about the inhibition [19] of the same compound?
Answer: 3.69%

Question: What about the inhibition [20] of the same compound?
Answer: 10.9%
